Sampled rows, rich in hits. Any-hit rate of the full collection: about 4%.
Jurkat NFkB inh: inhibitors of induced NF-kB luciferase reporter, primary screen, TCR NF-kB activation inhibitor project, cell-based, luminescence, uHTS. inhibition, % at 4 µM. Jurkat, PMA/ionomycin-induced NF-kB luciferase reporter. hit rate 0.53% among 330,000; in the data active = inhibition above about 50%
Mdm2 MdmX PPI: inhibitors of human Mdm2-MdmX association, primary screen, cell-based, luminescence, split luciferase, SaOS-2, uHTS; Protein Mdm4 (Homo sapiens) + E3 ubiquitin-protein ligase Mdm2 (Homo sapiens), …; SaOS-2 split-luciferase Mdm2/MdmX complementation; inhibition, % at 8 µM; hit rate 3% among 330,000; AID 485346, 2010;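 active = inhibition of at least 50% at 8 µM in the primary screen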
Target sequence (O15151 whole entry, looked up): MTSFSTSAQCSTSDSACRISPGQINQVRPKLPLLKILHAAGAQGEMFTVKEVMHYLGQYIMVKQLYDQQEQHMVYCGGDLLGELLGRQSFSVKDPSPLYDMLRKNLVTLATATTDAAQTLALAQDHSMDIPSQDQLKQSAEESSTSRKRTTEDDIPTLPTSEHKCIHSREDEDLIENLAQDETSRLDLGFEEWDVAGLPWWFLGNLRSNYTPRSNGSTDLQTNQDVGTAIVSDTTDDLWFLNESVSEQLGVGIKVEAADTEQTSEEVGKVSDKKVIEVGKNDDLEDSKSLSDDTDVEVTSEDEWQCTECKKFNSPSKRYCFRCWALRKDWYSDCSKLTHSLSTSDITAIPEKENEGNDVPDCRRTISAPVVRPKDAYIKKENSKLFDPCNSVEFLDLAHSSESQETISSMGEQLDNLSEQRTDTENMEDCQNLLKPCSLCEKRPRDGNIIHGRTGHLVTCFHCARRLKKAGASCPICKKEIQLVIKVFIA
Target sequence (Q00987 whole entry, looked up): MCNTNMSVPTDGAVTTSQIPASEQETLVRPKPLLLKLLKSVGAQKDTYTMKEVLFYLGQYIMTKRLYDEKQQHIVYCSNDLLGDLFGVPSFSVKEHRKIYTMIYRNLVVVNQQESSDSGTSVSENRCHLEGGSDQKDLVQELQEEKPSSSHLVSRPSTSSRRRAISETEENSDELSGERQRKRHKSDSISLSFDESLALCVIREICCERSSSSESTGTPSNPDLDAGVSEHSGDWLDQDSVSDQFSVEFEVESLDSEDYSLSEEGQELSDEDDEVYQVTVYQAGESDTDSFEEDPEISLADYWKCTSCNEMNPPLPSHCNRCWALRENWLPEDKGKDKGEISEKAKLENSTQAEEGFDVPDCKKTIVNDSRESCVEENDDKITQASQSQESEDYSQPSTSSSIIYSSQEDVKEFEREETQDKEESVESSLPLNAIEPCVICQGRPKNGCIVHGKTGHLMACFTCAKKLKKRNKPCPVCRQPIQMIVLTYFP
697 NFkB inh: inhibitors of PMA/ionomycin-induced NF-kB reporter, 697 cells, primary screen, B-cell NF-kB inhibitor project, cell-based, luminescence, uHTS. inhibition, % at 4 µM. hit rate 0.33% among 330,000. AID 435022, 2010. 697 B-cell NF-kB luciferase reporter, 16 h; in the data active = inhibition above about 35%
Gli-Sufu block: Gli-Sufu pathway antagonists, primary screen, luciferase luminescence, Sufu-KO-LIGHT cells, uHTS; Sufu-KO-LIGHT fibroblasts, Gli luciferase reporter luminescence; inhibition, % at 5 µM; hit rate 0.74% among 340,000;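 active = inhibition above about 55%, limit read from the data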;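 also: 0% = DMSO-treated cells and 100% = wells with medium but no cells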
Beta apoptosis: inhibitors of cytokine-induced beta cell apoptosis, primary screen, luminescence; INS-1E cytokine-induced death, ATP luminescence, 48 h; percent of positive-control rescue, neutral wells zero; protection from apoptosis, % (no concentration beside the values); hit rate 0.8% among 300,000;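 active = Every replicate reaches about 75%, or at least half do and their mean reaches it too, limit read from the data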;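 also: 0% = cytokine-treated negative control wells and 100% = positive control rescue; higher means more ATP so stronger rescue from cytokine killing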
Gli-Sufu confirm: Gli-SUFU pathway antagonists, confirmation, single concentration, luciferase luminescence, Sufu-KO-LIGHT cells; shares compounds with Gli-Sufu block; Gli luciferase reporter; inhibition, % at 5 µM; hit rate 40% among 2,500; AID 602428, 2012;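 active = mean inhibition at 5 µM reaching about 45%, limit read from the data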;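 also: plate controls were DMSO-treated cells for no effect and wells lacking cells for full effect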
Gli cytotox: cytotoxicity in Sufu-KO-LIGHT cells, confirmation, cytotoxicity control for Gli-SUFU antagonist project, cell-based, ATP luminescence, single concentration. shares compounds with Gli-Sufu block. hit rate 32% among 2,500. cytotoxicity, % at 5 µM. AID 651994, 2013;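 active = mean cytotoxicity at 5 µM above about 25%, limit read from the data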;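 also: cells exposed to compound overnight for roughly 16 to 18 hours; plate controls were DMSO wells with cells for no effect and medium without cells for full effect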
Wnt3a cs: Wnt3a reporter signal inhibition, confirmation, counter-screen for Gli-SUFU antagonist project, Wnt-LIGHT cells, luminescence, single concentration | shares compounds with Gli-Sufu block | AID 651995, 2013 | hit rate 20% among 2,500 | Wnt3a-driven luciferase reporter | inhibition, % at 6.25 µM;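 active = mean inhibition above about 25%, limit read from the data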
An asterisk follows results filed as active; . = no result given.

SMILES	Jurkat NFkB inh	Mdm2 MdmX PPI	697 NFkB inh	Gli-Sufu block	Beta apoptosis	Gli-Sufu confirm	Gli cytotox	Wnt3a cs
CCN(Cc1ccncc1)C(=O)C1CCN(S(=O)(=O)c2cccs2)CC1	-4	5	13	99*	-4	13	18	10
Cc1ccc2nc3c(cc(S(=O)(=O)c4ccccc4)c(=N)n3Cc3ccco3)c(=O)n2c1	-86	-109	-109	51	-6	-1	15	-39
NCCc1nnc(SCc2ccc(F)cc2)o1	-17	-3	17	68*	-1	8	5	2
CC(=O)N1CCN(CC(=O)Nc2cc(F)ccc2C)CC1	-5	-18	-20	-19	.	.	.	.
O=C(NN(c1ccccc1)c1ccccc1)c1ccccc1F	-1	-4	7	-17	6	.	.	.
COc1cc(/C=N/NC(=O)c2ccccc2O)ccc1OC(=O)CC1SC(=O)NC1=O (centres undefined)	1	18	9	58*	4	7	7	-48
CCOc1ccccc1/C=N/NC(=O)c1c(C)nc2ccc(Br)cn12	14	-20	1	-3	-1	.	.	.
CCCC(=O)Nc1c(C(=O)OCC)[nH]c2ccccc12	-16	7	-8	75*	2	15	17	-49
CCOC(=O)NC(=O)COC(=O)c1ccc(Sc2ncn[nH]2)c([N+](=O)[O-])c1	2	7	-1	-4	-7	.	.	.
Nc1ccc(-c2nc3ccccc3s2)cn1	-133	-75	-96	-81	-10	.	.	.
Cc1cc(C(=O)COc2ccccc2C(N)=O)c(C)n1CC1CCCO1 (centres undefined)	45	-10	25	58*	.	56*	37*	21
CCOC(=O)N1CCN(C(=O)Cn2ncc3ccccc32)CC1	7	5	6	1	.	.	.	.
O=C(C[C@@H]1C/C=C\C[C@@H](NC(=O)OCC2c3ccccc3-c3ccccc32)C(=O)OC[C@@H](Cc2ccccc2)NC1=O)NCCO	-6	-5	-6	54	14	62*	28*	-69
CCCCn1c(N)c(N(C(=O)CSc2nnnn2-c2ccc(C)cc2)C2CCCC2)c(=O)[nH]c1=O	.	.	.	-4	.	.	.	.
O=C(c1ccc(=O)[nH]c1)N1CCN(S(=O)(=O)c2ccc(Cl)cc2)CC1	0	-1	18	54	-2	22	-8	7
O=C1c2cccc3cccc(c23)C(=O)N1c1nccs1	9	-5	11	-2	7	.	.	.
CCN1C(=O)CCN(C2CCCC2)c2nc(Nc3ccc(C(=O)NC4CCN(C)CC4)cc3OC)ncc21	.	.	.	71*	.	60*	24	-87
CCc1nc(CN2CCCC(C(=O)c3ccc4c5c(cccc35)CC4)C2)c(C)[nH]1 (centres undefined)	7	40	-12	52	34	15	6	-44
Cc1sc(NC(=O)CSc2nnc(C(C)C)n2C)c(C#N)c1C	-6	3	2	56*	-2	26	0	-4
CCOC(=O)c1c(C)[nH]c(C(=O)OCC(=O)NCc2ccc(OC)c(OC)c2)c1C	4	3	10	1	3	.	.	.
COc1ccc(C2CC(C(F)(F)F)n3nc(CO)c(Cl)c3N2)cc1OC (centres undefined)	-7	16	-23	92*	-4	16	16	6
COc1cc(OC)c(CN2CCC(Cc3ccccc3)CC2)cc1Br	0	13	-10	53	4	23	21	-36
CCOc1ccc(C2C(C(=O)O)CCC(=O)N2C2CCCCC2)cc1 (centres undefined)	-8	20	5	-4	-3	.	.	.
CC(C)NC(=O)Cn1cc(C(=O)C(=O)N2CCOCC2)c2ccccc21	5	14	18	-7	-2	.	.	.
O=c1c2c([nH]c3ccccc13)CCC2	4	14	15	60*	-5	30	6	6
SMILES	Jurkat NFkB inh	Mdm2 MdmX PPI	697 NFkB inh	Gli-Sufu block	Beta apoptosis	Gli-Sufu confirm	Gli cytotox	Wnt3a cs
CCCCCCCCOC(=O)C[N+](C)(C)C/C=C(/C)Cl	-1	-6	-32	42	7	.	.	.
CCOc1cc(C(=O)OCc2cccc(OC)c2OC)ccc1OCC(=O)N1CCOCC1	-54	6	-29	71*	0	26	10	-3
O=C(c1ccc(=O)[nH]n1)N1CCN(S(=O)(=O)c2cccc(F)c2)CC1	1	14	-8	-17	.	.	.	.
CCC(C)NC(=O)CSc1nc2ccccc2c(=O)n1-c1c(C)n(C)n(-c2ccccc2)c1=O (centres undefined)	9	0	3	0	3	.	.	.
O=C(CCCn1c(=S)[nH]c2ccccc2c1=O)NCCSCc1ccccc1	-1	23	-8	16	3	.	.	.
COc1cc(CNCc2ccccn2)ccc1OCC(=O)NC1CCCCC1	4	-1	2	68*	-5	9	-12	-7
Cc1coc2c(C)c3oc(=O)c(CCC(=O)N[C@@H](C)C(=O)N[C@@H](Cc4ccccc4)C(=O)O)c(C)c3cc12	-8	23	14	-6	3	.	.	.
CN1CCN(C(=O)CCNC(=O)Cn2ccc3ccccc3c2=O)CC1	-3	15	-3	99*	-7	10	2	-9
Cc1ccnc(NC(=O)CCC(=O)N(CC(=O)NCc2ccc(F)cc2)Cc2ccco2)c1	-21	2	-10	63*	-10	15	8	-6
CCOC(=O)C1(CCOc2ccccc2)CCN(Cc2cccc(F)c2)CC1	-1	8	-20	60*	.	27	26*	-31
CCCCN(CC(=O)NC1CC1)S(=O)(=O)c1ccc(OCC)cc1	-11	1	-3	-2	-2	.	.	.
Cc1cc(C(=O)Nn2c(-c3ccncc3)nc3ccccc3c2=O)ccc1[N+](=O)[O-]	-8	17	26	-1	-3	.	.	.
COc1ccc(CC2C(=O)NC(C)C(=O)N(C)C3Cc4ccc(cc4)Oc4cc(ccc4O)CC(C(=O)NC(C)C(=O)NC(C)C(=O)N2C)N(C)C3=O)cc1 (centres undefined)	.	.	.	91*	.	96*	90*	104*
Cc1ccc(S(=O)(=O)N(Cc2ccccc2)c2ccccc2C(=O)NCc2ccco2)cc1	-12	25	7	96*	.	23	22	5
CC1CCCC(CC(N)=O)CC1 (centres undefined)	.	.	.	-3	.	.	.	.
